Records with an inconclusive call do not appear. Calls of active or inactive are those of the source. The calls were made as follows, unless noted: active = hit-call score of the fitted dose curve at least 0.9, where 1 is the maximum; inconclusive = response in the unintended direction; inactive = score below 0.9.
Tests used:
[1] = read-out: ABC Transporter (ABCB11), ABCB11 (gene 8647); test: CLD_ABCB11_6hr: CellzDirect (CLD) Gene Expression Assay for ABC Transporter (ABCB11) at 6 hours (AID 2283675);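 also: hits raise ABCB11 mRNA level so AC50 marks induction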
How it was run: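 Human primary hepatocytes (two donor preparations) given fresh chemical daily at multiple concentrations, vehicle 0.2% DMSO. ABCB11 mRNA induction measured 6 h after dosing by qNPA chemiluminescence versus DMSO; cytotoxicity annotated from morphology.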

[2] = CCTE_Padilla_ZF_144hpf_TERATOSCORE: (Legacy) CCTE's 144 Hour Post-fertilization zebrafish Assay Teratoscore, Padilla Lab (AID 2283679; active = hit-call score of the fitted dose curve at least 0.9, where 1 is the maximum; inactive = score below 0.9;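 as to AC50: zebrafish embryos with chorions exposed by immersion from 6-8 hpf to 5 dpf with daily renewal; teratogenicity score from eye scoring of death hatching and malformations at 144 hpf; higher score means more developmental defects relative to DMSO baseline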)
How it was run: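 Larvae scored by eye at 144 hpf for death, hatching and malformations after a day in clean Hanks'. Before that, daily-renewed exposure at 80 uM (0.4% DMSO, 26C) from roughly 6-8 hpf through 5 dpf, 4 embryos per chemical.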

[3] = read-out: xenobiotic metabolism (CYP1A2), CYP1A2 (gene 1544); test: CLD_CYP1A2_24hr: CellzDirect (CLD) Gene Expression Assay for xenobiotic metabolism (CYP1A2) at 24 hours (AID 2283683)
How it was run: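 Primary human hepatocytes from two donor preparations dosed daily with multiple concentrations of chemical, 0.2% DMSO vehicle. CYP1A2 mRNA at 24 h quantified by qNPA chemiluminescence; gain of signal analyzed relative to DMSO. Cytotoxicity flagged by phase-contrast morphology.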

[4] = read-out: ABC Transporter (ABCB1), ABCB1 (gene 5243); test: CLD_ABCB1_24hr: CellzDirect (CLD) Gene Expression Assay for ABC Transporter (ABCB1) at 24 hours (AID 2283684)
How it was run: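 Primary human hepatocytes, two donor preparations, dosed daily with fresh solutions; vehicle 0.2% DMSO; harvested at 24 h. ABCB1 mRNA measured by quantitative nuclease protection assay (chemiluminescence); morphology-based cytotoxicity annotated.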

[5] = read-out: Broad substrate specificity ATP-binding cassette transporter ABCG2 (Homo sapiens) (UniProt Q9UNQ0); test: CLD_ABCG2_24hr: CellzDirect (CLD) Gene Expression Assay for ABC Transporter (ABCG2) at 24 hours (AID 2283685)
How it was run: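 Primary human hepatocytes were dosed daily with ToxCast chemicals at multiple concentrations (vehicle 0.2% DMSO). ABCG2 mRNA was measured at 24 h by qNPA chemiluminescence; induction was scored as gain of signal versus DMSO.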

[6] = read-out: Cytochrome P450 2C19 (Homo sapiens) (UniProt P33261); test: CLD_CYP2C19_24hr: CellzDirect (CLD) Gene Expression Assay for xenobiotic metabolism (CYP2C19) at 24 hours (AID 2283687);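 also: activity means mRNA induction above DMSO vehicle baseline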
How it was run: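 Primary human hepatocytes (two donor preparations) dosed daily with fresh test chemical in 0.2% DMSO vehicle; CYP2C19 mRNA induction measured at 24 h by quantitative nuclease protection assay with chemiluminescence, fitted for gain of signal versus DMSO.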

[7] = read-out: Cytochrome P450 3A4 (Homo sapiens) (UniProt P08684); test: CLD_CYP3A4_24hr: CellzDirect (CLD) Gene Expression Assay for xenobiotic metabolism (CYP3A4) at 24 hours (AID 2283689)
How it was run: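 Primary human hepatocytes from two donors dosed daily with fresh compound for two days, 0.2% DMSO vehicle. CYP3A4 mRNA at 24 hr by qNPA chemiluminescence; gain-of-signal fit versus DMSO, cytotoxicity flagged by morphology.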

[8] = read-out: sulfotransferase (SULT2A), SULT2A1 (gene 6822); test: CLD_SULT2A_24hr: CellzDirect (CLD) Gene Expression Assay for sulfotransferase (SULT2A) at 24 hours (AID 2283694)
How it was run: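 Primary human hepatocytes from two donor preparations were dosed daily with fresh solutions, vehicle 0.2% DMSO. At 24 h, lysates went to quantitative nuclease protection (qNPA) with S1 digestion and chemiluminescent readout. Cytotoxicity was annotated from phase-contrast morphology.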

[9] = read-out: Cytochrome P450 2B6 (Homo sapiens) (UniProt P20813); test: CLD_CYP2B6_6hr: CellzDirect (CLD) Gene Expression Assay for xenobiotic metabolism (CYP2B6) at 6 hours (AID 2283677);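 also: actives raise CYP2B6 transcript above DMSO baseline so AC50 marks an inducer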
How it was run: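 Primary human hepatocytes dosed with chemicals at multiple concentrations, vehicle 0.2% DMSO; CYP2B6 mRNA induction measured 6 h after dosing by quantitative nuclease protection assay with chemiluminescence, gain of signal fitted relative to DMSO.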

[10] = read-out: Cytochrome P450 2C19 (Homo sapiens) (UniProt P33261); test: CLD_CYP2C19_6hr: CellzDirect (CLD) Gene Expression Assay for xenobiotic metabolism (CYP2C19) at 6 hours (AID 2283678)
How it was run: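 Primary human hepatocytes from two donor preparations were dosed daily, with 0.2% DMSO as vehicle, and harvested 6 h after dosing. CYP2C19 mRNA induction was measured by qNPA chemiluminescence and fitted as gain of signal against DMSO.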

[11] = read-out: Glyceraldehyde-3-phosphate dehydrogenase (Homo sapiens) (UniProt P04406); test: CLD_GAPDH_6hr: CellzDirect (CLD) Gene Expression Assay for Baseline Control (Glyceraldehyde 3-phosphate dehydrogenase) at 6 hours (AID 2283681);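 also: active means increased signal relative to DMSO vehicle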
How it was run: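 Primary human hepatocytes from two donor preparations, dosed at multiple concentrations with 0.2% DMSO vehicle; GAPDH mRNA measured 6 h after dosing by chemiluminescent quantitative nuclease protection assay (qNPA) on denatured lysates. Serves as background control; cytotoxicity annotated by morphology.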

[12] = read-out: Cytochrome P450 2B6 (Homo sapiens) (UniProt P20813); test: CLD_CYP2B6_24hr: CellzDirect (CLD) Gene Expression Assay for xenobiotic metabolism (CYP2B6) at 24 hours (AID 2283686)
How it was run: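 Primary human hepatocytes dosed daily for two days with fresh solutions, harvested at 24 hours; mRNA induction quantified by qNPA chemiluminescence, gain of signal vs 0.2% DMSO vehicle. Cytotoxicity annotated from phase-contrast morphology.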

[13] = read-out: organic anion transporter (SLCO1B1), SLCO1B1 (gene 10599); test: CLD_SLCO1B1_24hr: CellzDirect (CLD) Gene Expression Assay for organic anion transporter (SLCO1B1) at 24 hours (AID 2283690)
How it was run: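 Primary human hepatocytes (two donor preparations) dosed daily for two days with chemicals at multiple concentrations, 0.2% DMSO vehicle. SLCO1B1 mRNA at 24 h measured by qNPA chemiluminescence; induction fitted relative to DMSO.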

[14] = CLD_ACTIN_6hr: CellzDirect (CLD) Gene Expression Assay for Baseline Control (Actin) at 6 hours (AID 2283676);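 also: active means increased actin mRNA relative to DMSO vehicle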
How it was run: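 Primary human hepatocytes dosed with fresh chemical solutions (vehicle 0.2% DMSO), harvested at 6 h. Actin mRNA quantified by quantitative nuclease protection assay with chemiluminescent read-out, as background control relative to DMSO.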

[15] = read-out: ABC Transporter (ABCB1), ABCB1 (gene 5243); test: CLD_ABCB1_48hr: CellzDirect (CLD) Gene Expression Assay for ABC Transporter (ABCB1) at 48 hours (AID 2283695)
How it was run: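 Primary human hepatocytes from two donor preparations dosed daily on two consecutive days with 0.2% DMSO vehicle. Harvest at 48 h. ABCB1 mRNA quantified by qNPA with chemiluminescence and fitted for gain of signal versus DMSO.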

Measured: AC50

Sequence of Broad substrate specificity ATP-binding cassette transporter ABCG2 (Homo sapiens) (Q9UNQ0 whole entry, looked up): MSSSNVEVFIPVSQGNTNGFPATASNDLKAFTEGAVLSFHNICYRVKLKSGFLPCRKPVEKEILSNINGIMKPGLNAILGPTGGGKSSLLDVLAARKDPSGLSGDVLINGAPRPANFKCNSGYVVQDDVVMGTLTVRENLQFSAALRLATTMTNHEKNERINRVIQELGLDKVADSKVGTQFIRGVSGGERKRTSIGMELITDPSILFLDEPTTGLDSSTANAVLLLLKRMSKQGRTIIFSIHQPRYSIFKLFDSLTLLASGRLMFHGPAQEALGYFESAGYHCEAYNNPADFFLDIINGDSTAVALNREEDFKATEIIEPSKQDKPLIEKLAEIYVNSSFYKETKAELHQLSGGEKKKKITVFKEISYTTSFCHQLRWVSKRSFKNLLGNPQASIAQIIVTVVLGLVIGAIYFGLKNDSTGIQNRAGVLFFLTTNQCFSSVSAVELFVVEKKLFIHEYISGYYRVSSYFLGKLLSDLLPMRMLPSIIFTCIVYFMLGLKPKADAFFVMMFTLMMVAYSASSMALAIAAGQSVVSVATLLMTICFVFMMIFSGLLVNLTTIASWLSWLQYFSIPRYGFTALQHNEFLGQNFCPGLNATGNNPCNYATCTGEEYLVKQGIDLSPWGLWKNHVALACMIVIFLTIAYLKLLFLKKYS
Sequence of Glyceraldehyde-3-phosphate dehydrogenase (Homo sapiens) (P04406 whole entry, looked up): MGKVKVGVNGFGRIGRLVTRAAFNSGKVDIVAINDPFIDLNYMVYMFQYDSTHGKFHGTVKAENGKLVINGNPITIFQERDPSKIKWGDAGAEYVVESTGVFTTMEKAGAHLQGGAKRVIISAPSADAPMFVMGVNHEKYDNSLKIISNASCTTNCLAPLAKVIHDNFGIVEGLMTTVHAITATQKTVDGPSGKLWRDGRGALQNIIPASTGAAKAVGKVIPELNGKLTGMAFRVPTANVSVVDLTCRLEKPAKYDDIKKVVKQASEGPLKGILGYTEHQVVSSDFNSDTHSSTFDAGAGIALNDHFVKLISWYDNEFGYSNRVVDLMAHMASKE
Sequence of Cytochrome P450 2C19 (Homo sapiens) (P33261 whole entry, looked up): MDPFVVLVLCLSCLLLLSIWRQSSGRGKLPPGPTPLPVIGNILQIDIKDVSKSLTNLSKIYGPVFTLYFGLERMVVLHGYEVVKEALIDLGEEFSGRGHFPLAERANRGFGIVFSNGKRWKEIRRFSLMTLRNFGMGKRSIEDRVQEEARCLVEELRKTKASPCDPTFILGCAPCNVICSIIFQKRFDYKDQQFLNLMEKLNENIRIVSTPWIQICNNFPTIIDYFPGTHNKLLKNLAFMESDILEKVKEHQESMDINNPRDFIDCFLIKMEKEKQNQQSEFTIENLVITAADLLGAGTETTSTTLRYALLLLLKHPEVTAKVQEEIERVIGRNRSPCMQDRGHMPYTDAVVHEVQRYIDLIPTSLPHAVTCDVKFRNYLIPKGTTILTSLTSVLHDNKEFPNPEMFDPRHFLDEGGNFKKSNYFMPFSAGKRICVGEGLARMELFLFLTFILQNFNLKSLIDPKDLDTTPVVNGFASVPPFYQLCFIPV
Sequence of Cytochrome P450 3A4 (Homo sapiens) (P08684 whole entry, looked up): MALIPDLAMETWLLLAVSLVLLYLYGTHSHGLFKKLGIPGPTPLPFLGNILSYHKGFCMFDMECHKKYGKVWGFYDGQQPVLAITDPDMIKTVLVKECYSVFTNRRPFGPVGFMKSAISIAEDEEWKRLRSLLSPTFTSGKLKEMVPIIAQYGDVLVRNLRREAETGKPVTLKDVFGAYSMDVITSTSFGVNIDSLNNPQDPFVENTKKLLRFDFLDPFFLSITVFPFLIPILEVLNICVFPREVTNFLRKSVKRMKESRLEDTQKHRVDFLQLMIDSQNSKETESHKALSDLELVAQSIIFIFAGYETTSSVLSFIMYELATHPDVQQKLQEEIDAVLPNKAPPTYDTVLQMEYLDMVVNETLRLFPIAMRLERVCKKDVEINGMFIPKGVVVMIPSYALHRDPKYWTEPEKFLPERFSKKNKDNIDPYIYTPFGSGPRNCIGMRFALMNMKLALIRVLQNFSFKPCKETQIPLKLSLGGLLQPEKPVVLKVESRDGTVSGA

COP(=O)(OC)SCn1c(=O)oc2cc(Cl)cnc21
active: [2] 51.1 µM
inactive: [1] | [3] | [4] | [5] | [6] | [7] | [8]

CC(C1CC1)C(O)(Cn1cncn1)c1ccc(Cl)cc1 (centres undefined)
inactive: [10] | [11] | [4] | [6] | [13] | [8]
active: [9] 1.28 µM | [2] 57.6 µM | [3] 4.89 µM | [12] 4.02 µM | [7] 3.78 µM

Nc1c(Cl)cc([N+](=O)[O-])cc1Cl
active: [9] 20 µM | [2] 76.3 µM | [3] 20 µM | [12] 33.7 µM
not listed: [1] | [4] | [6] | [13]
inactive: all other assays above

CN(C)C(=O)Nc1cccc(C(F)(F)F)c1
active: [3] 3.66 µM | [12] 4.64 µM | [7] 20 µM
not listed: [1] | [8] | [11] | [15]
inactive: all other assays above

CNc1cnn(-c2cccc(C(F)(F)F)c2)c(=O)c1Cl
inactive: [14] | [10] | [2] | [4] | [8]
active: [9] 8.33 µM | [3] 5.72 µM | [12] 6.64 µM | [7] 5.8 µM

C[N+]1(C)CCCCC1
inactive: [14] | [9] | [10] | [2] | [4] | [5] | [15]
active: [7] 1.89 µM

CCOP(=S)(OCC)Oc1ccc([N+](=O)[O-])cc1
active: [9] 2.58 µM | [2] 6.3 µM | [3] 4.89 µM | [12] 0.828 µM | [7] 5.25 µM
inactive: [4] | [8]

CCC(=O)Nc1ccc(Cl)c(Cl)c1
inactive: [10] | [7] | [8]
active: [9] 7.9 µM | [2] 61.3 µM | [3] 3.95 µM | [12] 3.95 µM

CCCCN(CC)c1c([N+](=O)[O-])cc(C(F)(F)F)cc1[N+](=O)[O-]
inactive: [14] | [11] | [4] | [8]
active: [9] 2.13 µM | [2] 5.08 µM | [3] 7.29 µM | [12] 7.3 µM | [7] 6.35 µM

COP(=O)(OC)OC(Br)C(Cl)(Cl)Br (centres undefined)
active: [2] 16.7 µM
inactive: [9] | [10] | [11] | [3] | [4] | [12] | [6]

Cc1ccn2nc(S(=O)(=O)Nc3c(F)cccc3F)nc2n1
not listed: [1] | [10] | [13] | [14] | [15]
inactive: all other assays above

— PubChem BioAssay (EPA / NIEHS)
